Screening data (PubChem BioAssay)
KCNQ2 pot: enhances the rat KCNQ2 potassium channel. O88943. B-score at 10 µM. CHO-K1 KCNQ2, FluxOR thallium flux fluorescence; hits give high values. 310,000 compounds, 0.54% hits;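 active means fluorescence ratio B-score at least 3 SD of library B-scores, with initial fluorescence B-score within 3 of them, cut at about 5.3 in these data; same plate scores as AID 2156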;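 further: B-score of peak minus minimum over baseline fluorescence ratio after K+ and Tl+ stimulus; positive B-score means potentiation of KCNQ2 with more thallium influx and brighter signal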
KCNQ2 block: blocks the rat KCNQ2 potassium channel | O88943 | CHO-K1 KCNQ2, FluxOR thallium flux, 20 min; hits give low values | B-score at 10 µM | 310,000 compounds, 1.1% hits;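 active means fluorescence ratio B-score at most minus 3 library SDs, with starting brightness B-score within 2 library SDs, cut at about -5.5 in these data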
Kir21 conf inh: confirmation of mouse Kir2.1 potassium channel inhibitors; shares compounds with KCNQ2 pot; Tl flux remaining, % of negative control (hits give low values), % at 10 µM; AID 2032; 2,300 compounds, 41% hits; Kir2.1-expressing cells, FluxOR thallium flux fluorescence; hits give low values;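 active means Primary-screen hit whose thallium flux fell at least 3 control SD below untreated wells in both duplicates, with normal baseline fluorescence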
HEK293 ctr: counter-screen for Kir2.1 inhibitors: effect in parental HEK293 cells. shares compounds with KCNQ2 pot. FluxOR thallium flux fluorescence; 0% = unstimulated blank wells. FluxOR signal as % of negative control (100 = no effect), % at 10 µM. 2,300 compounds, 19% hits;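 active means dye signal at least 3 control SD above or below untreated wells in both duplicates, raw fluorescence within 3, either direction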;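 further: percent is based on the flux ratio of peak minus minimum fluorescence over baseline F0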
CHO-K1 ctr: alters thallium flux in parental CHO-K1 cells, KCNQ2 counter-screen; FluxOR thallium flux fluorescence; zero = vehicle mean+3SD, 100% = vehicle-minus-blank window; 1,200 compounds, 43% hits; activity increase over 3SD of controls, % at 10 µM; shares compounds with KCNQ2 pot; AID 2282;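 active means signal rise of at least 3 SD above the untreated control mean, in both duplicate wells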;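 further: counter screen of KCNQ2 potentiator hits so any rise reflects channel-independent effects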
KCNQ1 pot spec: tests whether KCNQ2 potentiators also act on human KCNQ1; 1,200 compounds, 28% hits; activation over 3SD threshold, % at 10 µM; shares compounds with KCNQ2 pot; CHO KCNQ1 stable, FluxOR thallium flux fluorescence; beyond 3SD, as % of vehicle-control signal;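 active means fluorescence ratio rise of at least 3 SD of vehicle wells above their mean, in both replicate wells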
Target sequence (P51787 whole entry, looked up): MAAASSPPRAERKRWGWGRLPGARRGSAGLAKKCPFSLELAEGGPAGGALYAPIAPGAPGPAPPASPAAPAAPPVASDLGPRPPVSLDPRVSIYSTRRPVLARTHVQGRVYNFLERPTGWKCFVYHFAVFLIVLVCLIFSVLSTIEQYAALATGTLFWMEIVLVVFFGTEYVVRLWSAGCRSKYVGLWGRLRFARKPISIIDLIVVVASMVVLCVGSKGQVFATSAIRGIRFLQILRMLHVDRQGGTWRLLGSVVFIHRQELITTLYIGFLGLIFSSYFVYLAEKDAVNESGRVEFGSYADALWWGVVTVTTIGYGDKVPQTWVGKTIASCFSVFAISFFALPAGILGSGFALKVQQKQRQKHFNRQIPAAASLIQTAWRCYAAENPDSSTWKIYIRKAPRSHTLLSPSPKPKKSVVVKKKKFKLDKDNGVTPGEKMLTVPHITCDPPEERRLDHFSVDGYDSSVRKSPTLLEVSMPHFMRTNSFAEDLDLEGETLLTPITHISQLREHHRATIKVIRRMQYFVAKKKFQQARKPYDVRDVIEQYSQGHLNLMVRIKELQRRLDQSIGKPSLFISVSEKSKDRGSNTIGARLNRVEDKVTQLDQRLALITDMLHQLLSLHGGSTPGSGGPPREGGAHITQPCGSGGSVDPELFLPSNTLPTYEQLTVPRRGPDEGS
KCNQ2 pot conf: rat KCNQ2 channel potentiator confirmation. shares compounds with KCNQ2 pot. CHO-KCNQ2 cells, FluxOR thallium flux fluorescence. potentiation, less the hit threshold, % at 10 µM. 1,200 compounds, 68% hits. AID 2287;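 active means fluorescence ratio rising 3 SD or more over the vehicle control mean in both replicates, plus primary screen hit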;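 further: peak minus minimum thallium fluorescence divided by baseline after K/Tl stimulus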
Kir21 spec: selectivity of KCNQ2 potentiators: effect on mouse Kir2.1; HEK293 Kir2.1, FluxOR thallium flux fluorescence; shares compounds with KCNQ2 pot; 1,200 compounds, 2% hits; activity over 3SD threshold, % at 10 µM; AID 2345;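 active means fluorescence ratio rise of at least 3 SD above the vehicle-control mean, seen in both replicates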
KCNQ2 W236L pot: KCNQ2 potentiators acting on retigabine-insensitive rat KCNQ2 W236L mutant; shares compounds with KCNQ2 pot; 940 compounds, 10% hits; AID 2558; CHO KCNQ2-W236L, automated patch clamp current; current increase over 3SD of negative controls (%), hits give high values, % at 25 µM;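 active means current increase at least 3 SD of the untreated controls above them in both duplicate recordings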
A number is an active result; n = inactive; x = not tested or not shown. An excerpt weighted towards active compounds, which were near 1.6% of everything screened.

SMILES	KCNQ2 pot	KCNQ2 block	Kir21 conf inh	HEK293 ctr	others
COc1ccc(/C=C(\NC(=O)c2ccc([N+](=O)[O-])cc2)C(=O)NCCCn2ccnc2)cc1	x	n	x	x
Cc1ccc(-c2oc3ccccc3c(=O)c2O)cc1	5.6	n	n	162%	CHO-K1 ctr=n;KCNQ1 pot spec=n;KCNQ2 pot conf=21;Kir21 spec=n;KCNQ2 W236L pot=n
COCCOC(=O)C1=C(C)NC(SCC(=O)NC(C)(C)C)=C(C#N)C1c1ccco1 (configuration not stated)	n	n	x	x
O=C(Cc1ccc(Cl)c(Cl)c1)Nc1ccccc1N1CCCC1	7.2	n	n	n	CHO-K1 ctr=103.3;KCNQ1 pot spec=n;KCNQ2 pot conf=56.4;Kir21 spec=n;KCNQ2 W236L pot=n
COC(=O)CNC(=O)COC(=O)c1ccc(Cl)nc1	x	n	x	x
CCOC(=O)c1c(C)[nH]c(C(=O)OCc2csc(CC(=O)Nc3ccccc3C)n2)c1C	n	n	x	x
O=C1[C@@H]2Cc3c([nH]c4ccccc34)CN2C(=O)CN1CCCCCO	n	n	x	x
CC12CCC(C(=O)Nc3cccc4ccccc34)(C1Br)C2(C)C (configuration not stated)	10.3	n	n	n	CHO-K1 ctr=1.5;KCNQ1 pot spec=n;KCNQ2 pot conf=48.5;Kir21 spec=n;KCNQ2 W236L pot=n
CC(=O)Nc1ccc(S(=O)(=O)NCc2ccc3[nH]c(C)cc3c2)cc1	5.4	n	n	n	CHO-K1 ctr=3.8;KCNQ1 pot spec=n;KCNQ2 pot conf=n;Kir21 spec=n
COc1cccc(CN2CCNC(=O)C2CC(=O)NCCOc2cccnc2)c1 (configuration not stated)	x	n	x	x
O=C(O)Cn1c(=O)c2c3c(sc2n(Cc2ccc(F)cc2)c1=O)CCCC3	x	n	x	x
O=C(/C=C/c1ccccc1)N1CCC(Cc2ccccc2)CC1	x	n	x	x
Cc1ccc(C(=O)N[C@@H](Cc2ccccc2)C(=O)N2CCC3(CC2)NCCc2[nH]cnc23)cc1C	n	n	x	x
Cc1cc(C)c(C)c(S(=O)(=O)NCc2ccco2)c1C	x	n	54%	n
Cc1cccc(N2CCN(C(=O)CNC(=O)c3cccc([N+](=O)[O-])c3)CC2)c1C	x	n	n	n
O=C(OC(C(=O)Nc1ccc(Cl)c(C(F)(F)F)c1)c1ccccc1)C1=COCCO1 (configuration not stated)	x	n	x	x
COc1ccccc1C(=O)NNC(=O)c1ccc(Br)o1	n	n	x	x
Cc1cccc(/C=C/c2onc(C)c2S(=O)(=O)N2CCC(C(=O)N3CCC(C)CC3)CC2)c1	x	n	x	x
CC(C)(Oc1ccc(Cl)cc1)C(=O)O	n	n	x	x
COc1ccc(C(OCC(O)CN(C)C2CCCCC2)c2ccc(OC)cc2)cc1 (configuration not stated)	x	n	x	x
CC(C)(C)c1ccc(C(=O)NC(=S)N2CCCCCC2)cc1	8.83	n	n	268.0%	CHO-K1 ctr=n;KCNQ1 pot spec=37.0;KCNQ2 pot conf=0.7;Kir21 spec=n;KCNQ2 W236L pot=4.9%
CCCOC1CCCN(C(=O)c2cc(Cl)c(Cl)cc2C(=O)O)C1 (configuration not stated)	8.6	n	n	n	CHO-K1 ctr=n;KCNQ1 pot spec=n;KCNQ2 pot conf=n;Kir21 spec=n
Cc1cc(NC(=O)c2coc(=O)c(Br)c2)ccc1C(C)C	x	n	x	x
CCOc1ccc(N(C(C)C(=O)N2CCOCC2)S(C)(=O)=O)cc1 (configuration not stated)	x	n	x	x
CCOC(=O)c1ccc(-c2ccc3c(=O)c4ccccc4n(C)c3c2)cc1F	n	n	x	x
SMILES	KCNQ2 pot	KCNQ2 block	Kir21 conf inh	HEK293 ctr	others
Oc1c(Cl)cc(Cl)cc1Sc1cc(Cl)cc(Cl)c1O	45	n	n	375%	CHO-K1 ctr=47;KCNQ1 pot spec=n;KCNQ2 pot conf=223;Kir21 spec=n;KCNQ2 W236L pot=n
CC(C)(C)NC(=O)[C@@H]1CN(Cc2cccnc2)CCN1C[C@@H](O)C[C@@H](Cc1ccccc1)C(=O)N[C@H]1c2ccccc2C[C@H]1O	x	n	x	x
CC(=O)N1N=C(c2ccccc2)CC1c1ccc(F)cc1 (configuration not stated)	x	n	x	x
COC(=O)c1cc(-c2ccc(C)o2)nc2ccccc12	x	n	x	x
CCCc1ccc(S(=O)(=O)N(C)S(=O)(=O)c2ccc(F)cc2)cc1	x	n	x	x
COc1ccc(NC(=O)CSc2nc3c(sc4ccccc43)c(=O)n2CCCN2CCCC2)cc1	n	n	x	x
COc1ccc(C2CCCN2CC(O)COc2ccccc2C(C)C)cc1 (configuration not stated)	n	-6.6	30%	n
Nc1ncccc1OCc1ccc(Cl)c(Cl)c1	5.37	n	n	n	CHO-K1 ctr=n;KCNQ1 pot spec=n;KCNQ2 pot conf=n;Kir21 spec=n
CCCN(CCC)C(=S)NC(=O)c1ccc(Cl)cc1Cl	16	n	n	394%	CHO-K1 ctr=n;KCNQ1 pot spec=n;KCNQ2 pot conf=67;Kir21 spec=n;KCNQ2 W236L pot=n
